From PubChem BioAssay (Tox21) come the findings set out here.

Results filed as inconclusive are left out. Activity calls are given as the source filed them. Calls come from the whole dose curve; as a rule, active = well fitted cell-killing curve with a large enough effect in the repeat runs; inconclusive = weak or mixed curves, or effect the other way; inactive = no such curve, though single readings can be large or run the other way.
% is set by controls: 0 for no effect and ±100 for the full control effect.

A short description of the assay: qHTS assay to identify small molecule antagonists of the vitamin D receptor (VDR) signaling pathway - cell viability counter screen (AID 743225). Note: nearly all actives have a fitted effect of over 50% in size. To be noted: VDR-bla HEK293T viability, CellTiter-Glo luminescence, 16 h; series mostly up to 61 µM. From the text: U.S. Tox21 Program National Center for Advancing Translational Sciences [NCATS] NIH Chemical Genomics Center [NCGC] U.S. Environmental Protection Agency [EPA] National Institutes of Environmental Health Sciences [NIEHS] National Toxicology Program [NTP] U.S. Food and Drug Administration [FDA] Tox21 Assay Overview: The vitamin D receptor (VDR), a member of nuclear hormone receptor superfamily, plays a critical role in calcium homeostasis and bone metabolism. It is also involved in cell differentiation and growth, and thrombogenicity. To identify the compounds that inhibit VDR signaling, the VDR-UAS-bla HEK 293T cell line (Invitrogen, Carlsbad, CA, USA) containing a beta-lactamase reporter gene under the control of an upstream activator sequence (UAS) was used to screen the Tox21 10K compound library. The cytotoxicity of the Tox21 compound library against the VDR-bla cell line was tested in parallel by measuring the cell viability using CellTiter-Glo assay (Promega, Madison, WI) in the same wells.
Tox21 Assay Protocol Summary: VDR-bla cells were dispensed at 2,000 cells/5 uL of assay medium per well into black wall/clear-bottom 1536-well plates using a Multidrop Combi (Thermo Fisher Scientific, Waltham, MA) dispenser. After the assay plates were incubated at a 37C and 5% CO2 for 4 h, 23 nL of compounds dissolved in DMSO, positive controls or DMSO only was transferred to the assay plate by a Pintool station (Kalypsys, San Diego, CA), followed by addition of 1 uL of 1-alpha, 25-Dihydroxy Vitamin D3 (3 nM, final concentration in the wells) using a Bioraptr Flying Reagent Dispenser (FRD) workstation (Beckman Coulter, Indianapolis, IN). The plates were incubated at 37C and 5% CO2 for 16 h, and then 1 uL of LiveBLAzerTM B/G FRET substrate was added using a Bioraptr FRD. The plates were incubated at room temperature for 2 h and fluorescence intensity was measured by an Envision plate reader (PerkinElmer, Shelton, CT). For cell viability readout that measures cytotoxicity, 3 ul/well of CellTiter-Glo reagent was added into the assay plates using a Bioraptr FRD. After 30 min incubation at room temperature, the luminescence intensity in the plates was measured using a ViewLux plate reader (PerkinElmer).
For `O=C(Nc1ccc(Cl)c(Cl)c1)C1CC1`, the call was inactive. Consider `CC(COC(C)(C)C)OCCCO` (stereo not given), for which the compound was called inactive. The same measure, in the same setting: to `CC(=O)N[C@@H](CCC(=O)O)C(=O)O` belongs “inactive”; to `NCCS`, “inactive”. The same measure, in the same setting: under `O=C(OCc1ccccc1)C(=O)OCc1ccccc1` stands “inactive”; under `COc1nccnc1NS(=O)(=O)c1ccc(N)cc1`, “inactive”.

Take `CN=C(NC#N)Nc1ccc(C2=NNC(=O)CC2C)cc1` (stereo not given): the compound was called inactive. Take `N[C@@H](COP(=O)(O)O)C(=O)O`: the compound was classed as inactive. Still for that read-out and setting: to `CCCCCCCCCC(C)=O` belongs “inactive”; to `Cc1ccccc1C(=O)Nc1ccc(C(=O)N2CCCC(N(C)C)c3ccccc32)cc1` (stereo not given), “inactive”. As for `N[C@@H](CCC(=O)N[C@@H](CS)C(=O)NCC(=O)O)C(=O)O`, the result was inactive. Regarding `CC(C)(C)c1nnc(NS(=O)(=O)c2ccc(N)cc2)s1`, the compound was classed as inactive. For `Cc1cc(NC(=O)C2=C(O)c3ccccc3S(=O)(=O)N2C)no1`, the compound was classed as inactive. On the same count and under the same terms, to `O=C1c2ccccc2C(=O)c2cc(S(=O)(=O)O)ccc21` belongs “inactive”; to `CC(=O)NCCCCCC(=O)O`, “inactive”.

`O=C1CCCC(=O)O1`: the call was inactive. With `CC1(C)S[C@@H]2[C@H](N=CN3CCCCCC3)C(=O)N2[C@H]1C(=O)O`, the compound was called inactive.

Consider `Cc1ccc(C=O)cc1C`, for which the call was inactive. Still for that read-out and setting: to `COC(=O)c1ccccc1C(=O)c1ccc(OCCN2CCCCC2)cc1` belongs “inactive”. Still for that read-out and setting: to `CCCN1C[C@H](CSC)C[C@@H]2c3cccc4[nH]cc(c34)C[C@H]21` belongs “inactive”. For `CCOC(=O)[C@H](CCc1ccccc1)N[C@@H](C)C(=O)N1C(=O)N(C)C[C@H]1C(=O)O`, the outcome was inactive. Same read-out and setting: under `O=C1O[C@@H]2[C@@H](O)[C@H](O)O[C@@H]2[C@H]1O` stands “inactive”. As to `COCCOCCOCCOCCOCCO`, the result was inactive. `Brc1ccc(-c2ccccc2)cc1`: the result was inactive. Turning to `CC(C)NCC(O)COc1ccc(COCCOC(C)C)cc1` (stereo not given), the call was inactive. On the same count and under the same terms, under `BrCCCCCBr` stands “inactive”. Same read-out and setting: under `CCOC(=O)c1ncn2c1CN(C)C(=O)c1cc(F)ccc1-2` stands “inactive”. On the same count and under the same terms, under `CC(=O)Nc1ccc(S(=O)(=O)Nc2ccc([N+](=O)[O-])cc2)cc1` stands “inactive”; under `O=C(CCN1CCN(CCO)CC1)N1c2ccccc2Sc2ccc(C(F)(F)F)cc21`, “inactive”; under `COC(=O)CCc1ccc(OCC(O)CNC(C)C)cc1` (stereo not given), “inactive”. For the compound `C=C(C)C(=O)OCc1ccccc1`, the compound was called inactive. On the same count and under the same terms, under `COc1cc2c(cc1OC)C(=O)CC2` stands “inactive”. Take `CC(=O)OC(C)OC(=O)C(C)c1ccc(-c2ccccc2)c(F)c1` (stereo not given): the compound was called inactive. For the compound `CCCCCCCCC1CCC(=O)O1` (stereo not given), the result was inactive. `C=C(C)C(=O)OCCNC(C)(C)C`: the compound was classed as inactive. The same measure, in the same setting: under `C=Cc1ccccn1` stands “inactive”; under `Nc1ncnc(Nc2ccccc2)n1`, “inactive”; under `CCOCCOCCOCC`, “inactive”. In the case of `O=S(O)(O)=S`, the viability change, negative = cytotoxic was 4.99% [at 6.95 µM] (inactive). With `CCCOC(OCCC)OCCC`, the call was inactive.
